Experimental data from PubChem BioAssay (NCATS).
Inconclusive results are not listed. Entries that show only a call come without a potency. Active and inactive are the calls of the source. Calls follow the shape of the dose curve; as a rule, active = well fitted inhibition curve with a large enough effect; inconclusive = small, poorly fitted or top-dose-only effect; inactive = no such curve, though single readings can be large or run the other way.

experiment: S16 Schwann cell PMP22 intronic element firefly luciferase assay (AID 624032); details: S16 rat Schwann cells, PMP22 element FLuc, 24 h; series mostly up to 57.5 µM; also: nearly all actives have a fitted effect of over 30% in size
Summary of the method: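 Luciferase reporter of PMP22 intronic-element expression in stably transfected S16 rat Schwann cells, read by ONE-Glo luminescence after 24 h compound exposure at 37 C. Activity scaled between DMSO (0%) and positive-control PTC124; concentration-effect curves quality-classified.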
Potency is read from the fitted curve at half-maximal effect.

Row | SMILES | Potency
1 | O=C(OC1C[C@H]2CC[C@@H](C1)[N+]21CCCC1)C(O)(c1ccccc1)c1ccccc1 (some centres not stated) | inactive
2 | N=C(N)c1ccc2cc(OC(=O)c3ccc(N=C(N)N)cc3)ccc2c1 | inactive
3 | CC(S)C(=O)NCC(=O)O (configuration not stated) | inactive
4 | CC[C@]1(O)C[C@H]2CN(CCc3c([nH]c4ccccc34)[C@@](C(=O)OC)(c3cc4c(cc3OC)N(C=O)[C@H]3[C@@](O)(C(=O)OC)[C@H](OC(C)=O)[C@]5(CC)C=CCN6CC[C@]43[C@@H]65)C2)C1 | 90.7 nM (active)
5 | CCOC(=O)c1c(C)n(C)c2ccc(O)cc12 | inactive
6 | O=C(O)c1cccc(-c2noc(-c3ccccc3F)n2)c1 | inactive
7 | CC(C)[C@H](N)C(=O)OCCOCn1cnc2c(=O)[nH]c(N)nc21 | inactive
8 | O=C(O)c1cn(-c2ccc(F)cc2)c2cc(N3CCNCC3)c(F)cc2c1=O | inactive
9 | CCCCCCCCCCCCCCCCCCCCCCO | inactive
10 | CCOc1cc(CC(=O)N[C@@H](CC(C)C)c2ccccc2N2CCCCC2)ccc1C(=O)O | inactive
11 | O=C(NC(Cc1cc(=O)[nH]c2ccccc12)C(=O)O)c1ccc(Cl)cc1 (configuration not stated) | inactive
12 | Cc1cc(=O)oc2cc(O)ccc12 | inactive
13 | CN(C)C(=O)COC(=O)Cc1ccc(OC(=O)c2ccc(N=C(N)N)cc2)cc1 | inactive
14 | Cc1cc2c(s1)Nc1ccccc1N=C2N1CCN(C)CC1 | inactive
15 | Nc1cc(C(Cl)=C(Cl)Cl)c(S(N)(=O)=O)cc1S(N)(=O)=O | inactive
16 | N=C(N=C(N)N)N1CCOCC1 | inactive
17 | C[C@H](Cn1cnc2c(N)ncnc21)OCP(=O)(O)O | inactive
